Laboratory results: PubChem BioAssay (NCATS)
Inconclusive results are not listed. Activity calls are given as the source filed them. Unless noted, the call rests on the fitted dose curve; in most records, active means well fitted curve in the direction sought with a large enough effect; inconclusive means small, poorly fitted or top-dose-only effect, or another doubt; inactive means no such curve, though single readings can be large; an effect the other way counts as inactive or inconclusive.

What was measured:
[1] = Cellular Toxicity (caspase-3) H-4-II-E (AID 663);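 further: 0% = DMSO basal and 100% = 100 µM tamoxifen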
Method in brief: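 Caspase 3/7 activation measured by luminescent aminoluciferin substrate cleavage after 16 hr compound treatment of H-4-II-E cells in complete medium. Increase normalized between DMSO (basal) and 100 uM tamoxifen (100%); Hill-equation AC50 from concentration-response.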

[2] = Cellular Toxicity (caspase-3) Hek293 (AID 664);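 further: cells exposed to compound for 16 h at 37 °C before readout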
Method in brief: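 Concentration-response qHTS: caspase 3/7 activation measured by luminescent aminoluciferin substrate cleavage after 16 h compound exposure of Hek 293 cells. AC50 from Hill equation, with DMSO as basal and 100 uM tamoxifen as 100%.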

[3] = Cellular Toxicity (caspase-3) N2a (AID 665);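 further: compound exposure lasted 16 h at 37 °C before readout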
Method in brief: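 Caspase-3/7 activation measured as luminescence from Caspase-Glo reagent (1 h, room temperature) after 16 h compound exposure of mouse N2a cells. AC50 values from Hill-equation concentration-response, scaled between DMSO and 10 uM staurosporine.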

[4] = Cellular Toxicity (caspase-3) NIH 3T3 (AID 666);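 further: caspase signal read after 16 h compound exposure; 0% = DMSO basal and 100% = 100 µM tamoxifen stimulation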
Method in brief: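 Caspase-Glo 3/7 luminescence reported caspase activation in 1000 NIH 3T3 cells/well after 16 h compound exposure at 37 C. DMSO set basal and 100 uM tamoxifen set 100% stimulation; concentration-response modeled with the Hill equation for AC50.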

[5] = Cellular Toxicity (caspase-3) Renal Proximal Tubule (AID 667);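 further: cells exposed to compound for 16 hours at 37 °C before detection; 0% = DMSO basal and 100% = 10 µM staurosporine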
Method in brief: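 AC50 derived by standard Hill fit of concentration-response data, normalized between DMSO basal and 10 uM staurosporine as 100% stimulation. Cells: primary rat kidney proximal tubule, 16 h treatment at 37 °C.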

[6] = Cell Viability - LYMP2-001 (AID 921);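 further: series mostly up to about 92 µM; 0% = DMSO only and full inhibition = tetraoctylammonium bromide control wells; nearly all actives have a fitted effect of over 70% in size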
Method in brief: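 Steps: seed 2500 lymphoblastoid cells/well; 5 hr, 37 C; add compound; 24 hr, 37 C; CellTiter-Glo reagent, 30 min room temperature; read luminescence. Concentration-response modeled by Hill equation for AC50.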

[7] = MultiTox-Fluor Cytotoxicity Assay - LYMP1-001 - Dead Cells (AID 946);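 further: 0% = DMSO and 100% = tetraoctylammonium bromide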
Method in brief: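 In this qHTS, 15 uM tetraoctylammonium bromide defined 100% and DMSO defined basal activity. Lymphoblastoid cells (LYMP1-001, 2500 per well) received compound for 16 hr at 37 C before a fluorogenic dead-cell substrate readout at 485/520 nm.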

[8] = MultiTox-Fluor Cytotoxicity Assay - LYMP1-001 - Live Cells (AID 947);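 further: 0% = DMSO only and full inhibition = tetraoctylammonium bromide control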
[9] = Cell Viability - LYMP1-002 - Assay at 16 hr (AID 948);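 further: 0% = DMSO alone and full effect = 92 µM tetraoctylammonium bromide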
Method in brief: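 Seed 2500 LYMP1-002 cells per well in complete medium and hold 5 hr at 37 C. Add compound across a concentration series and incubate 16 hr at 37 C. Add CellTiter-Glo, wait 30 min at room temperature, read luminescence.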

[10] = MultiTox-Fluor Cytotoxicity Assay - LYMP1-002 - Live Cells (AID 955);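 further: cells exposed to compound for 16 hours; on the % scale 0 is the no-effect control and ±100 the full control effect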
Method in brief: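 After 16 h compound exposure at 37 C, live LYMP1-002 lymphoblastoid cells (2500/well) were quantified by cleavage of cell-permeant GF-AFC substrate, read at 405/510 nm after 60 min. Concentration-response fitted with Hill equation for AC50.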

[11] = MultiTox-Fluor Cytotoxicity Assay - LYMP1-003 - Dead Cells (AID 961);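 further: 0% = DMSO and 100% = tetraoctylammonium bromide; nearly all actives have a fitted effect of over 70% in size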
Method in brief: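 Acute toxicity is scored as increased dead-cell protease activity in human lymphoblastoid LYMP1-003 cells after 16 h compound exposure in complete culture medium. Activity is normalized to DMSO basal and 15 uM tetraoctylammonium bromide as full response.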

[12] = MultiTox-Fluor Cytotoxicity Assay - LYMP1-003 - Live Cells (AID 962);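 further: cells exposed to compound for 16 hours at 37 °C; 0% = DMSO only and full loss = 92 µM tetraoctylammonium bromide; cytotoxic hits lower the live-cell protease signal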
Method in brief: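 Live-cell protease activity (GF-AFC substrate, 405/510 nm, 60 min at room temperature) after 16 h, 37 C compound exposure of human lymphoblastoid LYMP1-003 cells; concentration-response fitted to the Hill equation for AC50.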

[13] = Cell Viability - LYMP1-003 - Assay at 24 hr (AID 963);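 further: plate controls were DMSO only for no effect and tetraoctylammonium bromide positive control for full effect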
Method in brief: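 Concentration-response qHTS: ATP loss measured by CellTiter-Glo luminescence after 24 h compound exposure at 37 C. Cells were LYMP1-003 human lymphoblastoid, 2500 per well. AC50 derived via standard Hill equation modeling.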

[14] = Cell Viability - LYMP1-003 - Assay at 40 hr (AID 964); further: series mostly up to about 92 µM; on the % scale 0 is the no-effect control and ±100 the full control effect; nearly all actives have a fitted effect of over 60% in size
Method in brief: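 Viability is taken as cellular ATP, read by CellTiter-Glo luminescence after 40 h of compound exposure at 37 C. Cells: human lymphoblastoid line LYMP1-003 at 2500/well; AC50 values derived by Hill-equation fitting of concentration-response data.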

[15] = Cell Viability - LYMP2-003 (AID 965);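 further: cells exposed to compounds for 24 h before reading; 0% = DMSO only and full effect = 92 µM tetraoctylammonium bromide; nearly all actives have a fitted effect of over 50% in size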
Method in brief: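 Seed 2500 lymphoblastoid cells/well; incubate 5 hr, 37 C; add compounds; incubate 24 hr, 37 C; add CellTiter-Glo, 30 min RT; read luminescence. AC50 from Hill fit.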

[16] = qHTS assay for small molecule agonists of the antioxidant response element (ARE) signaling pathway measured by Nrf2-dependant transcriptional activity (AID 720636; active means well fitted curve in the direction sought with a large enough effect in the repeat runs; an effect the other way counts as inactive or inconclusive;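 further: HepG2 cells with an ARE-driven luciferase reporter; % of control where 0% means no effect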)
Method in brief: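 ONE-Glo luminescence, read 30 min after reagent addition at room temperature, reflected ARE reporter activity in HepG2 cells that had been incubated with compound for 16 hr at 37 C in 1% dialyzed FBS.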

[17] = qHTS assay for small molecule antagonists of the retinoid-related orphan receptor gamma (ROR-gamma) signaling pathway - cell viability counter screen (AID 720652; active means well fitted curve in the direction sought with a large enough effect in the repeat runs; an effect the other way counts as inactive or inconclusive;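 further: CHO reporter cells with doxycycline-induced ROR-gamma expression; series mostly up to about 92 µM; compound exposure lasted 16 hr before ATP read; on the % scale 0 is the no-effect control and ±100 the full control effect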)
Method in brief: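 Cytotoxicity counter screen: intracellular ATP (CellTiter-Glo luminescence) measured in the doxycycline-induced CHO RORE-luciferase reporter line after 16 hr compound exposure at 37 C, 5% CO2.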

[18] = qHTS assay for small molecule agonists of the antioxidant response element (ARE) signaling pathway measured by Nrf2-dependant transcriptional activity - cell viability counter screen (AID 720653; active means well fitted curve in the direction sought with a large enough effect in the repeat runs; an effect the other way counts as inactive or inconclusive; further: on the % scale 0 is the no-effect control and ±100 the full control effect); details: ARE-bla HepG2 viability, CellTiter-Glo ATP luminescence, 16 h; active compounds read low
Method in brief: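 Cytotoxicity counter screen: intracellular ATP quantified by CellTiter-Glo luminescence in the same ARE-bla HepG2 plates, after 16 h compound exposure and a 2 h beta-lactamase substrate step.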

[19] = qHTS assay for cell viability of HEK293 cells (AID 743288); details: ATP luminescence (CellTiter-Glo), 18 h, active compounds read low; further: on the % scale 0 is the no-effect control and ±100 the full control effect; nearly all actives have a fitted effect of over 50% in size
Method in brief: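 Viable-cell counts were inferred from luciferase-based ATP content in HEK293 cells seeded at 2,000/well, pre-incubated ≥5 h, then dosed with DMSO-solubilised compounds for 18 h at 37 C.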

[20] = qHTS assay for cell viability of the p53RE-bla HCT-116 cell line (AID 743292); further: on the % scale 0 is the no-effect control and ±100 the full control effect; nearly all actives have a fitted effect of over 55% in size
Method in brief: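 After plating at 4,000 cells per well and a 5 h rest at 37 C, HCT-116 cells carrying p53RE-bla received test chemicals in DMSO. Sixteen hours later at 37 C, CellTiter-Glo was added and luminescence recorded following 30 min at room temperature.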

Measured: max response

CN(C)CCOC(c1ccccc1)c1ccccc1 (tested in a mixture with another compound)
inactive: [1] | [2] | [3] | [4] | [5] | [6] | [7] | [8] | [9] | [10] | [11] | [12] | [13] | [14] | [15] | [16] | [17] | [18] -6.81% | [19] 3.64% | [20]
